Reference: PubChem BioAssay (NCI)
The panel holds about 83,000 compounds, 20% with a hit somewhere; the sample as a whole holds those more often.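 Cells were grown in 96-well plates and exposed to the test compound at a single concentration for 48 hours; results are reported as percent growth, with values below 10 considered active.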 Active and inactive are the calls of the source.

What was measured:
Experiment in all cases: NCI-60 one-dose screen, 48 h (100 = growth as untreated, 0 = no growth, -100 = all killed)
Conditions in all cases: 10 µM unless noted
[1] = system: T-47D breast
[2] = system: BT-549 breast
[3] = system: MDA-MB-435 melanoma
[4] = system: SW-620 colon
[5] = system: MCF7 breast
[6] = system: HCT-116 colon
[7] = system: HCC-2998 colon
[8] = system: KM12 colon

Measured: growth

N#Cc1c(-c2ccccc2)nc2c(c(-c3ccc(Cl)cc3)nn2-c2ccccc2)c1-c1ccc([N+](=O)[O-])cc1
inactive: [1] 90.2% | [2] 111% | [3] 103% | [4] 96.1% | [5] 91.7% | [6] 88.9% | [7] 120% | [8] 102%

C/C(=C(\c1ccc(OCCN2CCCCCC2)cc1)c1ccc(OC(=O)c2ccccc2)cc1)c1ccc(Cl)cc1
inactive: [1] 42.6% | [2] 68.5% | [3] 56% | [4] 25.8% | [5] 14.5% | [6] 17.9% | [7] 60.7% | [8] 32.1%

COc1ccc(Cl)cc1Nc1nc(C(F)(F)F)ccc1C(=O)N/N=C/c1ccc([N+](=O)[O-])cc1
active: [1] 7.15% | [4] 5.81% | [5] -8.58% | [7] -27.8% | [8] -3.54%
inactive: [2] 18.6% | [3] 15.9% | [6] 11.3%

Nc1ncnc2c1N=C(c1ccc(F)cc1)CC(c1cccc(Nc3ccnc4cc(Cl)ccc34)c1)N2 (stereo unspecified)
inactive: [1] 93.2% | [2] 99.9% | [3] 41.8% | [4] 82.8% | [5] 51.2% | [6] 49.7% | [7] 82.5% | [8] 60.9%

O=C1CCC(C(=O)N/N=C/c2cc(F)ccc2F)N1 (stereo unspecified)
inactive: [1] 97.2% | [2] 103% | [3] 100% | [4] 106% | [5] 93.4% | [6] 103% | [7] 107% | [8] 104%

CCN(CC)CCOc1ccc(/C(=C(\C)Cc2ccc(OC)cc2)c2ccc(OC(=O)NCc3ccccc3)cc2)cc1
inactive: [1] 40.6% | [2] 77.4% | [3] 40.7% | [4] 57.6% | [5] 20.6% | [6] 25.3% | [7] 70.6% | [8] 63.4%

CCOc1ccc(/C=C/C(=O)c2cccc(OCCCOc3cccc(C(=O)/C=C/c4ccc(OCC)cc4)c3)c2)cc1
inactive: [1] 63.4% | [2] 92.1% | [3] 79.7% | [4] 98% | [5] 84.5% | [6] 81.7% | [7] 94.9% | [8] 93%

COc1ccc(/C=C/C(c2cc(OC)c(OC)c(OC)c2)n2cncn2)cc1O (stereo unspecified)
inactive: [1] 34.4% | [2] 36.6% | [4] 27.6% | [5] 21.2% | [6] 10.5% | [7] 67.7% | [8] 26.7%
active: [3] -33%

CS(=O)(=O)Nc1cc(-c2ccc3ncnc(Nc4ccc5c(cnn5Cc5ccccc5F)c4)c3c2)cnc1Cl
inactive: [2] 14.6% | [3] 43.6% | [4] 46.8% | [5] 13.9% | [6] 60.4% | [7] 59.3% | [8] 71.5%
active: [1] -4.36%

Cc1nc([P+](c2ccccc2)(c2ccccc2)c2ccccc2)c(N2CCCCC2)o1
inactive: [2] 20% | [3] 21.3% | [4] 37% | [5] 10.9% | [6] 10.9% | [7] 31.6% | [8] 10.1%
active: [1] -0.433%

O=C(Nc1ccc(Oc2cccc(Cl)c2)c(Cl)c1)c1cccnn1
inactive: [1] 72.4% | [2] 98.5% | [3] 77.6% | [4] 105% | [5] 91.7% | [6] 66.7% | [7] 95.2% | [8] 85.3%

c1cc(OCCN2CCCCCC2)ccc1CNc1ccc2nc(CCC3CCCCC3)[nH]c2c1
active: [5] 5.67% | [7] -4.87%
inactive: [1] 31.6% | [2] 76.5% | [3] 40.6% | [4] 28.8% | [6] 22.9% | [8] 65.6%

C=CN(C(=O)N1CCN(c2cc3c(cc2F)c(=O)c(C(=O)O)cn3C2CC2)CC1)c1nc(-c2ccc(Cl)cc2)cs1
inactive: [1] 76.2% | [2] 63.1% | [3] 74.8% | [4] 93.9% | [5] 51.3% | [6] 24.1% | [7] 95.9% | [8] 61.8%

c1cc(OCCCCCOc2cccc(-c3nc4ccccc4[nH]3)c2)cc(-c2nc3ccccc3[nH]2)c1
inactive: [1] 12.2% | [4] 12.7% | [7] 14.2%
active: [2] 6.65% | [3] 8.32% | [5] -2.42% | [6] 7.44% | [8] 8.91%

CN(C)CCC(=O)C1CC1
inactive: [1] 97.6% | [2] 99.7% | [3] 105% | [4] 102% | [5] 108% | [6] 96.1% | [7] 103% | [8] 109%

C[C@H](c1nc2ccc(C#N)cc2[nH]1)[C@H]1CC[C@H]2[C@@H]3CCC4=CC(=O)CC[C@]4(C)[C@H]3CC[C@]12C
inactive: [1] 29.4% | [2] 58.9% | [3] 84.2% | [4] 89.1% | [5] 59.5% | [6] 49.7% | [7] 67.4% | [8] 68.9%

O=C1C=CC2(O)OC/C(=C\c3ccccc3)C(O)=C2C1=O (stereo unspecified)
active: [1] -19.8% | [2] -1.66% | [4] 5.52% | [6] -9.7% | [8] -16.9%
inactive: [3] 15.8% | [5] 23.4% | [7] 80.6%

CCOC(=O)c1c(C)nc2c(c1N)C(=O)C(=O)N2Cc1ccc(OC)cc1
inactive: [1] 49.1% | [2] 80.5% | [3] 31% | [4] 41.9% | [5] 18.6% | [6] 25.1% | [7] 99.3% | [8] 25.7%

C[C@H]1[C@H](C)CC[C@]2(C(=O)NCCNCCN)CC[C@]3(C)C(=CC[C@@H]4[C@@]5(C)CCC(=O)C(C)(C)[C@@H]5CC[C@]43C)[C@H]12
inactive: [1] 39.8% | [2] 92.3% | [5] 12.6% | [8] 11.4%
active: [3] -75.7% | [4] -74.7% | [6] -51.8% | [7] -43.7%

C=C1C(=O)O[C@H]2[C@H]1CC/C(COC(=O)NCc1ccc(Cn3c(=O)sn(-c4ccccc4)c3=O)cc1)=C\CC[C@@]1(C)O[C@@H]21
active: [4] -13% | [6] 5.85%
inactive: [1] 57.7% | [2] 51.3% | [3] 33.4% | [5] 15.4% | [7] 75.2% | [8] 96.8%

C(=C(\C1=NCCN1)n1ccc2ccccc21)/c1ccccc1
inactive: [1] 90.3% | [2] 107% | [3] 97.7% | [4] 89.8% | [5] 84.5% | [6] 94% | [7] 103% | [8] 99.4%

CCOC(=O)c1cnn(CC(C)O)c1NC(=O)NCc1ccccc1C(F)(F)F (stereo unspecified)
inactive: [1] 105% | [2] 91.4% | [3] 104% | [4] 105% | [5] 95.5% | [6] 84.8% | [7] 93.8% | [8] 99.4%

O=C1Nc2ccccc2/C1=N/N1C(=O)CN(CCCl)C1=O
inactive: [1] 102% | [2] 111% | [3] 98.9% | [4] 95.1% | [5] 93.8% | [6] 98.6% | [7] 104% | [8] 113%

O=C(Cc1ccc(/C=C/C(=O)c2ncc[nH]2)cc1)Nc1cc(F)c(F)c(F)c1
inactive: [1] 49.9% | [2] 66.7% | [3] 51.2% | [4] 13.1% | [5] 10.4% | [6] 15.8% | [7] 75.2% | [8] 24.7%

CS(=O)(=O)Nc1cc(-c2ccc3ncnc(Nc4ccc5c(cnn5Cc5ccncc5)c4)c3c2)cnc1Cl
inactive: [2] 16.1% | [3] 63.2% | [4] 68.6% | [5] 31.3% | [6] 75.2% | [7] 73.7% | [8] 93.4%
active: [1] 2.48%

COC1C(O)CC(OC2CC(OC3CC(O[C@@H]4C(=O)c5c(cc6cc(OC7CC(OC8CC(O)C(O)C(C)O8)C(O)C(C)O7)c(C)c(O)c6c5O)CC4[C@H](OC)[C@@H](O)C(C)=O)OC(C)C3O)OC(C)C2O)OC1C (stereo partly specified)
inactive: [4] 14.9% | [8] 14.7%
active: [1] 1.23% | [2] -1.59% | [3] 5.77% | [5] 4.58% | [6] 4.98% | [7] -50%

O=C(CCCCCCCC(=O)N1CCCCC1)N1CCCCC1
inactive: [1] 117% | [2] 96.4% | [3] 105% | [4] 92.2% | [5] 97.1% | [6] 94.8% | [7] 86.5% | [8] 100%
